We go through 40 compounds from PubChem BioAssay (NCI).

About 83,000 compounds went through this panel and 20% of them were active in at least one assay; those are over-represented in the sample as a whole.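 Values shown are percent growth following 48 h exposure of cells in 96-well plates to a single concentration of compound; below 10 was considered active.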 Values without a mark were called inactive. Calls of active or inactive are those of the source.

In this test the test system is SNB-19 CNS. The test can be described thus: NCI-60 one-dose screen, 48 h (100 = growth as untreated, 0 = no growth, -100 = all killed). Particulars: 10 µM. The method, then:
Growth inhibition of the SNB-19 human tumor cell line is measured as a screen for anti-cancer activity. Cells are grown in 96 well plates and exposed to the test compound for 48 hours. Compounds are tested at a single concentration, which is 10^-5 M for most compounds. The reported endpoint is percent growth (GI% or GIPRCNT), where numbers from 0 - 100% represent growth inhibition, and numbers from -100% - 0 represent cell death. For example, a value of 40 represents 60% growth inhibition. A value of 0 means no net growth occurred over the course of the experiment. A value of -40 indicates 40% of cells at the beginning of the experiment died by the end of the experiment. A value of -100 means all cells are dead at the end of the experiment.
NCI-60 Human Tumor Cell Lines Screen was performed using the standard one-dose NCI protocol, which is described in more detail at https://dtp.cancer.gov/discovery_development/nci-60/default.htm.
Compounds with GIPRCNT values below 10 were considered active. Activity score was based on GIPRCNT using the following formula: […]
Score is 0 for GIPRCNT values of 100 or above, 50 for GIPRCNT values of 0, and 100 for GIPRCNT values of -100.
For the compound `CCC(CC)n1c(C)cc(=O)n1C(CC)CC`, the growth was 96%.

As to `COc1ccccc1/C=N\N/C(N)=N\N=C\c1ccccc1OC`, the growth was 35.3%.

Consider `Cc1c(O)c(=O)ccn1C1CCC(CC2CCC(n3ccc(=O)c(O)c3C)CC2)CC1` (stereo not given), for which the growth was 30.2%.

Consider `Brc1ccc2c(c1)-c1ccccc1C1=NCCN12`, for which the growth was 16.2%.

On to `O=C(O)Cc1ccc(O)c(O)c1`, for which the growth was 102%.

Consider `CCOC(=O)/C(=C(\C)N)C1CC(=O)NC1=O` (stereo not given), for which the growth was 101%.

Consider `Oc1ccc(/C=N/N=C2c3ccccc3-c3ccccc32)c(O)c1`, for which the growth is 80.3%.

Turning to `O=C(CCCCCCC(=O)Nc1ccccc1)NO`, the growth was 25%.

Take `COc1ccc([C@H]2[C@H](C(=O)Nc3cccnc3)c3ccccc3C(=O)N2c2ccccc2)cc1`: the growth was 88.4%.

As for `CCOc1ccccc1/C=N\N=C(\N)N/N=C/c1ccccc1OCC`, the growth was 43%.

In the case of `COc1cc2c(cc1OC)C(C(CCCCCC(CCC(C)C)C1NCCc3cc(OC)c(OC)cc31)CCC(C)C)NCC2` (stereo not given), the growth was -47.5% (active).

For `COc1cc(-c2csc(NC(=O)Nc3ccc(Cl)c(C(F)(F)F)c3)n2)cc(OC)c1OC`, the growth was 13.2%.

As to `CN1C(C(=O)Nc2ccccn2)=C(O)c2sc(Cl)cc2S1(=O)=O`, the growth is 104%.

For the compound `CCN(CC)c1ccc(/C=C2\SC(=O)C(Nc3nnc(-c4cccnc4SCc4ccccc4)o3)C2=O)cc1` (stereo not given), the growth is 63.5%.

For the compound `Cc1ccc(-c2c3c(N)nc(-c4cccnc4)nc3nc3c2c(C)nn3-c2ccccc2)cc1`, the growth is 99.1%.

For `Nc1ccc(-c2cccs2)cc1NC(=O)c1ccc(CCCC(=O)Nc2ccc(C3CC3N)cc2)cc1` (stereo not given), the growth is 90.8%.

With `Cc1cn(-c2cc(F)cc(NC(=O)c3ccc(C)c(Nc4nccc(-c5cccnc5)n4)c3)c2)cn1`, the growth was 6.01% (active).

For `Nc1cc(-c2ccc(Cl)cc2)nn1-c1nc2ccccc2nc1Cc1ccccc1`, the growth is 89.9%.

Regarding `CC[C@@H](C(=O)[C@@H](C)[C@@H](O)[C@H](C)[C@@H]1O[C@@H]([C@@H](CC)C(=O)N(CC)CC)CC[C@@H]1C)C1O[C@]2(C=CC(=O)[C@]3(CC[C@@](C)([C@H]4CC[C@](O)(CC)[C@H](C)O4)O3)O2)[C@H](C)C[C@@H]1C` (stereo not given in full), the growth is 23.4%.

For the compound `COc1ccccc1-n1c(-c2sc(NC(C)=O)nc2C)n[nH]c1=S`, the growth is 103%.

With `C#CC(C)(O)[C@@H]1C[C@H](CC(=O)O)C1(C)C` (stereo not given in full), the growth is 98.6%.

Regarding `CC(=O)Nc1ccc(CC[C@H]2CCC/C=C/[C@@H]3C[C@H](O)C[C@H]3[C@H](O)/C=C/C(=O)O2)cc1`, the growth is 25.9%.

On to `O=C(CCCSc1nc(-c2ccc(Cl)cc2)cc(-c2ccc(Cl)cc2)n1)NO`, for which the growth was 17.7%.

For the compound `O=C(CCn1cnc2c(cc(-c3ccccc3)n2-c2ccccc2)c1=O)Nc1ccc(F)cc1`, the growth is 72.9%.

Consider `CC(C)N(CCOc1ccc(-c2nc3sccn3c2-c2ccnc(S(C)(=O)=O)n2)cc1)C(C)C`, for which the growth is 107%.

Regarding `COc1ccc(N=Nc2cc(OC)c(OC)c(OC)c2)cc1`, the growth was 89%.

Consider `Cc1ccc(-n2nnnc2N)c(C)c1`, for which the growth was 113%.

Take `COc1ccc(C(=O)N/N=C/c2cc(C(F)(F)F)ccc2Cl)cc1`: the growth is 91.9%.

Turning to `O=C1NC(=O)c2c(CCCSc3nc4ccccc4c(=O)n3CCc3ccccc3)cccc21`, the growth is 94.8%.

On to `COc1cc(-c2nn(-c3ccc(NC(=O)NCCNS(=O)(=O)c4ccc(F)cc4)cc3)cc2-c2ccncc2)ccc1Cl`, for which the growth is 31%.

Consider `CNC(=O)c1cn2c3c(c(N4CCN(C)CC4)c(F)cc3c1=O)OC[C@@H]2C`, for which the growth was 106%.

Regarding `COc1ccc(/C=C/c2nnc(/C=C/c3ccc(OC)c(OC)c3)o2)cc1OC`, the growth is 14.8%.

In the case of `N#Cc1c(N)nc(-c2cc(F)cc(C(F)(F)F)c2)nc1-c1ccccc1F`, the growth was 46.5%.

In the case of `COc1ccc(-c2n[nH]nc2-c2cc(OC)c(OC)c(OC)c2)cc1`, the growth was 58.3%.

As to `Cc1cc(C)nc(NS(=O)(=O)c2ccc(Nc3nc4nc(NCc5ccccc5)nc(-c5ccc(O)cc5)c4c(=O)[nH]3)cc2)n1`, the growth is 28.2%.

Consider `CN(C)CCOc1ccc(-c2nc3sccn3c2-c2ccnc(S(C)(=O)=O)n2)cc1`, for which the growth was 99.1%.

As for `CC1C(=NC(=O)c2cnccn2)C(C)C(c2ccc(Cl)cc2)NC1c1ccncc1` (stereo not given), the growth is 88.4%.

In the case of `COc1cc2c(Nc3ccc(S(N)(=O)=O)cc3)ncnc2c(OC)c1OC`, the growth was 93.5%.

On to `Nc1cc(Br)c(-c2nn3c(CCC(=O)c4nc5ccccc5[nH]4)nnc3s2)c(Br)c1`, for which the growth was 104%.

Regarding `COc1ccc2c(c1)C(=O)/C(=C/c1ncc([N+](=O)[O-])n1C)O2`, the growth was -16.6% (active).
